# The list is not random: actives were taken first. Their share in the collection is about 3.3%.
# UHRF1 MBD2 ctr: UHRF1 methylated DNA binding inhibitors, primary screen, counter-screen for MBD2 inhibitor project, biochemical, TR-FRET, human UHRF1, single concentration. E3 ubiquitin-protein ligase UHRF1 (Homo sapiens), Q96T88. UHRF1 binding to methylated oligo. inhibition, % at 4.4 µM. 370,000 tested, 0.75% active. AID 687016, 2013; in the data active means inhibition above about 21%;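 further: UHRF1 SRA domain binding a hemimethylated CpG hairpin DNA probe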
# Target sequence (Q96T88 whole entry, looked up, the tested form may be a part): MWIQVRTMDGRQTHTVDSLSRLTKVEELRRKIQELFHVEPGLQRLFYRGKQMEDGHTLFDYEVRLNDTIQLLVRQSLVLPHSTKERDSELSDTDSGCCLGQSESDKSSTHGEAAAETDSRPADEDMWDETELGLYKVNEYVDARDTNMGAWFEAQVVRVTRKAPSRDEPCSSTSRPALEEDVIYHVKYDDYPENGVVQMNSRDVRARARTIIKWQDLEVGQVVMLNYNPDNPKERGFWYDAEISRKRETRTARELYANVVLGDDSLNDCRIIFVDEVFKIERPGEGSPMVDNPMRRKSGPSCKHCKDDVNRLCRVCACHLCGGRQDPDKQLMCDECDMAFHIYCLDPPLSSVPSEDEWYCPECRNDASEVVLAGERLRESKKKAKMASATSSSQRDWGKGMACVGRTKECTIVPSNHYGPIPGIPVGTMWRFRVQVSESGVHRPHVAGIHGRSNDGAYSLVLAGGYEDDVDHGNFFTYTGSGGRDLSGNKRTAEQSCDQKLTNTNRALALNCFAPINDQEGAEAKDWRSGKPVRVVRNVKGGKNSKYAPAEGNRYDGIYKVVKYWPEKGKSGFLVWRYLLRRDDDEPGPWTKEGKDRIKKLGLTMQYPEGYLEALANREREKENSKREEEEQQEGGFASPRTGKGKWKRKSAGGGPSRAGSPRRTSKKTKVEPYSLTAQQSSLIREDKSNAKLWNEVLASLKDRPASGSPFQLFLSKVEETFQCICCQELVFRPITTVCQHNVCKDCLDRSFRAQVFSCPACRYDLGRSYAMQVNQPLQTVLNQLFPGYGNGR
# PfG6PD inh: PfG6PD enzyme inhibitors, primary screen, biochemical, fluorescence intensity, uHTS | glucose-6-phosphate dehydrogenase-6-phosphogluconolactonase (Plasmodium falciparum 3D7) | PfGluPho enzyme, NADPH resazurin-diaphorase fluorescence | inhibition, % at 20 µM | 350,000 tested, 0.78% active | AID 504690, 2011;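 active means inhibition reaching at least a set limit at 20 µM in the primary screen, cut at about 59% in these data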
# MBD2 DNA inh: inhibitors of MBD2 binding to methylated DNA, primary screen, biochemical, TR-FRET, DNA-binding domain, human | MBD2 binding to methylated oligonucleotide | inhibition, % at 4.4 µM | 370,000 tested, 0.31% active | AID 686964, 2013; in the data active means inhibition above about 13%
# M18AAP inhibitor: PfM18AAP inhibitors, malaria aminopeptidase, primary screen, biochemical, QFRET, recombinant enzyme. 290,000 tested, 1.2% active. M18 aspartyl aminopeptidase (Plasmodium falciparum 3D7). H-Glu-NHMec fluorogenic cleavage. inhibition, % at 7.35 µM;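 active means inhibition above the campaign mean inhibition over all tested compounds plus 3 SD, cut at about 28% in these data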
# PRMT1 inh: PRMT1 methyltransferase inhibitors, primary screen, biochemical, fluorescence polarization | Protein arginine N-methyltransferase 1 (Homo sapiens), Q99873 | recombinant PRMT1, activity-based probe fluorescence polarization | inhibition, % at 2.79 µM | 370,000 tested, 1.3% active;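 active means inhibition above about 21% made by adding two undisclosed values, limit read from the data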
# PRMT1 confirm: PRMT1 methyltransferase inhibitors, confirmation, biochemical, fluorescence polarization, triplicate. shares compounds with PRMT1 inh. inhibition, % at 2.79 µM. AID 687036, 2013. recombinant His-PRMT1, activity-based probe fluorescence polarization. 3,300 tested, 42% active;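 active means mean inhibition across replicates above the hit cutoff derived for the earlier primary screen, cut at about 22% in these data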
# Numbers stand for hits; . = inactive; / = no result given.
SMILES,UHRF1 MBD2 ctr,PfG6PD inh,MBD2 DNA inh,M18AAP inhibitor,PRMT1 inh,PRMT1 confirm
O=S(=O)(CS(=O)(=O)c1ccccc1Br)c1ccccc1Br,.,/,.,/,.,/
NNC(=S)NCc1ccco1,.,.,.,.,.,/
CCN(CC)C(=O)c1cccc(-c2csc(C(O)c3ccc(F)cc3)n2)c1 (stereo not drawn),.,/,.,/,.,/
Cc1ccc(NC(=O)Cn2c(O)c(N=NC(N)=O)c3ccccc32)cc1,.,.,.,.,.,/
Cn1c(SCc2nnc(-c3ccccc3Br)o2)nc2sc3c(c2c1=O)CCC3,.,.,.,.,29.4,.
Cc1ccc(Cn2c(=S)[nH]c3ccc(N4CCOCC4)cc3c2=O)o1,.,.,.,.,68.7,60.9
O=[N+]([O-])c1ccc(N2CCN(Cc3ccccc3)CC2)c2c1no[n+]2[O-],.,.,.,/,54.4,.
O=C(COc1ccc(Cl)cc1)NCCNC(=O)c1cnccn1,.,.,.,.,.,/
COc1cc2c(cc1NC(=O)CSc1nnc(-c3ccccn3)n1-c1ccccc1)oc1ccccc12,.,/,.,/,.,/
CC(CC(=O)c1cccs1)CC(=O)c1cccs1,.,.,.,.,.,/
c1ccc2[nH]c3cc4ncnc4cc3nc2c1,.,.,.,.,59.5,61.4
Cc1cc(=O)[nH]c(SCc2nnnn2-c2ccc(Cl)cc2)n1,.,.,.,.,37,55
O=C(Nc1ccc(Cl)cc1)Nn1cnc2ccccc2c1=O,.,.,.,.,.,/
COc1ccc(C2CC(=O)C(c3ccccc3C)=CN2Cc2ccccc2)cc1 (stereo not drawn),.,/,.,/,.,/
Cc1nc(SCC(=O)c2ccccc2)n[nH]1,.,.,.,.,54,43
CN(CCC#N)C(=O)COC(=O)c1c2c(nc3ccccc13)/C(=C/c1ccco1)CC2,86,.,64,.,41,29
CCOc1ccc(NC(=O)/C(C=Nc2ccccc2)=C(\C)O)cc1,.,.,.,.,.,/
C=CCn1c(SCC(C)=O)nc2scc(-c3ccco3)c2c1=O,.,.,.,.,49.4,22.3
Cc1ccc(C2CC(=O)N3CN(Cc4ccco4)CSC3=C2C#N)cc1 (stereo not drawn),.,.,.,31,39,.
C[C@H](O)[C@@H]1CN2CCc3c([nH]c4ccccc34)[C@@H]2C[C@@H]1N(C)C(=S)NCCc1ccccc1,.,/,.,/,49,.
COc1ccc(-n2ccnc(SCC(=O)NC3CCCC3)c2=O)cc1OC,.,.,.,/,.,/
O=C(CCCCCn1c(=O)[nH]c2ccccc2c1=O)NC1CCCC1,.,/,.,/,.,/
Nc1ccc2c(c1)C/C(=C/c1ccco1)C2=O,69,.,24,.,39,33
Cc1ccc(-c2nn(-c3ccccc3)cc2C=C2SC(=S)N(CCS(=O)(=O)O)C2=O)cc1,.,/,.,/,.,/
C=CCN(CC#Cc1ccc(C(F)(F)F)cc1)CC=C,.,/,.,/,.,/
SMILES,UHRF1 MBD2 ctr,PfG6PD inh,MBD2 DNA inh,M18AAP inhibitor,PRMT1 inh,PRMT1 confirm
CSc1ccc(NC(=O)CSc2nc3[nH]c(=O)cc(O)c3s2)cc1,.,.,.,/,48,.
O=C1/C(=C/c2ccco2)Oc2c1ccc(O)c2CN1CCCCC1,.,.,.,.,34.6,46.6
Cc1ccc(-c2cc(C(=O)N(C)CC(=O)Nc3ccccc3Br)c3ccccc3n2)o1,.,.,.,/,30,39
Cc1cc2oc(=O)cc(CN3CCOCC3)c2cc1O,.,.,.,.,.,/
CC(C)C[C@H](NC1(C(=O)NCCc2c[nH]c3ccccc23)CCOCC1)C(=O)NCCCc1ccccc1,.,/,.,/,.,/
Cc1ccccc1NC(=O)CCS(=O)(=O)c1cccc2nonc12,.,.,.,.,.,/
CCN1C(=O)CC(SC2CC(=O)N(CC)C2=O)C1=O (stereo not drawn),.,.,.,/,33.0,26.6
O=C1CC(N2CCCN(C3CC(=O)N(c4ccc(F)cc4)C3=O)CC2)C(=O)N1c1ccc(F)cc1 (stereo not drawn),.,.,.,.,78,.
Cc1cccc(NC(c2ccc(C)s2)c2ccc3ccc(C)nc3c2O)n1 (stereo not drawn),.,.,.,.,25.7,28.4
CCOC(=S)SCc1cn2cccc(C)c2n1,.,.,.,.,56.7,.
CC(C)n1cc(/C=C/c2cc[n+](C)cc2)c2ccccc21,.,.,.,.,31,.
CCC1(C)Cc2c(C#N)c(N)n(-c3ccccc3)c(=S)c2CO1 (stereo not drawn),.,.,.,.,.,/
CCc1cc([N+](=O)[O-])cc(CC)c1N,.,.,.,.,.,/
CCOC(=O)c1ccoc1CSCc1ccc(C(=O)OC)o1,.,.,.,.,39,45
CCOC(=O)c1c(N)sc(=S)c2c1CCC2,.,.,.,.,27,.
O=[N+]([O-])c1ccc(NN=Cc2cccc(O)c2)nc1,.,.,.,/,.,/
C=CCn1c(=O)[nH]c2nc3cc(N=CN(C)C)c(C)cc3nc2c1=O,.,.,.,.,30.6,75.4
O=C(Nc1ccccc1)c1cc(C2CCCN(C(=O)OCc3ccccc3)C2)on1 (stereo not drawn),.,/,.,/,.,/
CCCCCCCNC(=O)C1(CC2CC(c3ccc(Cl)cc3)=NO2)CCN(C(=O)c2cc(OCC)c(OCC)c(OCC)c2)CC1 (stereo not drawn),.,.,.,.,.,/
O=C1CC(Sc2nnc(-c3ccccc3)o2)C(=O)N1c1ccccc1 (stereo not drawn),.,.,.,.,68,60
O=C(CCN1C(=O)/C(=C/c2ccccc2)SC1=S)NC1CCS(=O)(=O)C1 (stereo not drawn),.,.,.,.,.,/
CC(C)COC(=O)NCC12C=CC(O1)C1C(=O)N(c3ccc(Cl)cc3)C(=O)C12 (stereo not drawn),.,.,.,.,37.4,33.3

# Screens: PubChem BioAssay, several laboratories
